Assay results: PubChem BioAssay AID1159580 (chemical genetic matrix, 2015)
Several values for one entry are separate records, joined by “and”; a condition that tells them apart may be missing. Equal entries are not always repeated. In all, about 5,500 compounds went through this assay and about 2,000 (36%) were called active. Inconclusive results (about 18%) are left out. Cut-off read from the data, not from the text of the source: active = normalized growth mostly below about 0.91 (no sharp cut-off); inconclusive = no clear call, values can overlap the other calls; inactive = mostly above about 0.92. Some of the results follow.

Assay: chemical genetic growth profiling, strain panel (AID 1159580);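 note: tested at 20 µM; growth read once vehicle control cultures reached saturation at 30 °C; 1 = growth at the plate median or of vehicle wells; lower values mean less growth of the strain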
Conditions: S. cerevisiae deletion strains, growth OD

Measured: normalized growth

COc1cc(O)cc(OC)c1OC
inactive: locus YAL013W, strain DEP1, stronger effect = lower value 1.05 | locus YAL021C, strain ccr4, stronger effect = lower value 0.982 | locus YAL026C, strain drs2, stronger effect = lower value 0.974 | locus YAL030W, strain snc1, stronger effect = lower value 0.977 | locus YBL061C, strain skt5, stronger effect = lower value 0.98 | locus YBR009C, strain hhf1, stronger effect = lower value 0.964 | locus YBR021W, strain FUR4, stronger effect = lower value 1.01 | locus YBR023C, strain chs3, stronger effect = lower value 0.999 | locus YBR171W, strain sec66, stronger effect = lower value 0.978 | locus YBR229C, strain ROT2, stronger effect = lower value 1.01 | locus YBR231C, strain swc5, stronger effect = lower value 0.992 | locus YBR279W, strain paf1, stronger effect = lower value 0.992 | locus YCL011C, strain gbp2, stronger effect = lower value 0.969 | locus YCL016C, strain dcc1, stronger effect = lower value 0.997 | locus YCL029C, strain bik1, stronger effect = lower value 1.01 | locus YCL061C, strain MRC1, stronger effect = lower value 0.986 | locus YCL069W, strain vba3, stronger effect = lower value 0.978 | locus YCR088W, strain abp1, stronger effect = lower value 0.987 | locus YDL005C, strain med2, stronger effect = lower value 0.967 | locus YDL035C, strain GPR1, stronger effect = lower value 1.05 | locus YDL040C, strain nat1, stronger effect = lower value 0.989 | locus YDL074C, strain BRE1, stronger effect = lower value 1.04 | locus YDL101C, strain DUN1, stronger effect = lower value 1.02 | locus YDL134C, strain PPH21, stronger effect = lower value 1.01 | locus YDL185W, strain tfp1, stronger effect = lower value 1 | locus YDL192W, strain arf1, stronger effect = lower value 1.03 | locus YDR001C, strain nth1, stronger effect = lower value 0.972 | locus YDR069C, strain doa4, stronger effect = lower value 0.962 | locus YDR101C, strain arx1, stronger effect = lower value 1 | locus YDR137W, strain rgp1, stronger effect = lower value 0.998 | locus YDR159W, strain sac3, stronger effect = lower value 0.925 | locus YDR162C, strain NBP2, stronger effect = lower value 1.06 | locus YDR195W, strain ref2 0.918 | locus YDR297W, strain sur2, stronger effect = lower value 0.986 | locus YDR318W, strain mcm21, stronger effect = lower value 1.01 | locus YDR334W, strain swr1, stronger effect = lower value 0.975 | locus YDR335W, strain msn5, stronger effect = lower value 0.991 | locus YDR388W, stronger effect = lower value 1.01 | locus YDR392W, strain spt3, stronger effect = lower value 0.942 | locus YDR502C, strain sam2, stronger effect = lower value 0.999 | locus YEL003W, strain gim4, stronger effect = lower value 0.987 | locus YEL037C, strain rad23, stronger effect = lower value 0.988 | locus YEL061C, strain CIN8 (second series), stronger effect = lower value 0.961 | locus YEL061C, strain CIN8, stronger effect = lower value 1.02 | locus YER015W, strain faa2, stronger effect = lower value 1 | locus YER016W, strain bim1, stronger effect = lower value 0.995 | locus YER110C, stronger effect = lower value 1 | locus YER111C, strain swi4, stronger effect = lower value 0.967 | locus YER155C, strain BEM2 (second series), stronger effect = lower value 0.97 | locus YER155C, strain BEM2, stronger effect = lower value 1.02 | locus YER167W, strain BCK2, stronger effect = lower value 1.02 | locus YFR010W, strain ubp6, stronger effect = lower value 0.962 | locus YGL078C, strain dbp3, stronger effect = lower value 1.01 | locus YGL086W, strain mad1, stronger effect = lower value 1.01 | locus YGL167C, strain pmr1, stronger effect = lower value 0.954 | locus YGL173C, strain kem1, stronger effect = lower value 0.99 | locus YGL227W, strain vid30, stronger effect = lower value 0.97 | locus YGL240W, strain doc1, stronger effect = lower value 0.945 | locus YGL248W, strain PDE1, stronger effect = lower value 1.04 | locus YGL253W, strain hxk2, stronger effect = lower value 0.995 | locus YGR135W, strain pre9, stronger effect = lower value 1.01 | locus YGR252W, strain gcn5, stronger effect = lower value 1.03 | locus YHR013C, strain ard1, stronger effect = lower value 0.923 | locus YHR027C, strain rpn1, stronger effect = lower value 0.993 | locus YHR030C, strain SLT2, stronger effect = lower value 1.02 and 0.996 | locus YHR079C, strain IRE1 (second series), stronger effect = lower value 0.995 | locus YHR079C, strain IRE1, stronger effect = lower value 0.983 | locus YHR094C, strain hxt1, stronger effect = lower value 0.992 | locus YHR129C, strain ARP1, stronger effect = lower value 1.02 | locus YHR142W, strain chs7, stronger effect = lower value 1.01 | locus YHR200W, strain rpn10, stronger effect = lower value 1.01 | locus YIL066C, strain RNR3, stronger effect = lower value 1.03 | locus YIL073C, strain SPO22, stronger effect = lower value 1.06 | locus YIL125W, strain kgd1, stronger effect = lower value 1.01 | locus YIR030C, strain dcg1, stronger effect = lower value 1 | locus YJL092W, strain hpr5, stronger effect = lower value 0.982 | locus YJL095W, strain BCK1 (second series), stronger effect = lower value 0.996 | locus YJL095W, strain BCK1, stronger effect = lower value 1.05 and 0.999 | locus YJL115W, strain asf1, stronger effect = lower value 0.992 | locus YJL129C, strain trk1, stronger effect = lower value 0.97 | locus YJL134W, strain LCB3, stronger effect = lower value 1.03 | locus YJL154C, strain vps35, stronger effect = lower value 0.983 | locus YJL164C, strain tpk1, stronger effect = lower value 0.971 | locus YJL166W, strain qcr8, stronger effect = lower value 0.993 | locus YJL168C, strain set2, stronger effect = lower value 1.01 | locus YJL187C, strain SWE1 (second series), stronger effect = lower value 1.03 | locus YJL187C, strain SWE1, stronger effect = lower value 0.977 | locus YJR043C, strain POL32, stronger effect = lower value 1.05 | locus YJR066W, strain TOR1, stronger effect = lower value 0.905 | locus YKL009W, strain mrt4, stronger effect = lower value 1.05 | locus YKL068W, stronger effect = lower value 1.01 | locus YKL085W, strain MDH1 (second series), stronger effect = lower value 1.02 | locus YKL085W, strain MDH1, stronger effect = lower value 1.02 | locus YKL160W, strain elf1, stronger effect = lower value 1 | locus YKR001C, strain vps1, stronger effect = lower value 1.01 | locus YKR026C, strain gcn3, stronger effect = lower value 0.945 | locus YKR091W, strain srl3, stronger effect = lower value 0.968 | locus YLL001W, strain dnm1, stronger effect = lower value 0.994 | locus YLL026W, stronger effect = lower value 0.998 | locus YLL041C, strain sdh2, stronger effect = lower value 1 | locus YLR027C, strain aat2, stronger effect = lower value 0.986 | locus YLR039C, strain RIC1, stronger effect = lower value 1.11 | locus YLR058C, strain SHM2, stronger effect = lower value 1.03 | locus YLR102C, strain apc9, stronger effect = lower value 0.99 | locus YLR113W, strain HOG1, stronger effect = lower value 1.04 | locus YLR221C, strain rsa3, stronger effect = lower value 0.97 | locus YLR258W, strain gsy2, stronger effect = lower value 0.996 | locus YLR262C, strain YPT6 (second series), stronger effect = lower value 0.992 | locus YLR262C, strain YPT6, stronger effect = lower value 1.15 | locus YLR268W, strain sec22, stronger effect = lower value 1.03 | locus YLR320W, strain mms22, stronger effect = lower value 0.984 | locus YLR342W, strain FKS1 (second series), stronger effect = lower value 1.04 | locus YLR342W, strain FKS1, stronger effect = lower value 0.957 | locus YLR357W, strain rsc2, stronger effect = lower value 0.948 | locus YLR370C, strain arc18, stronger effect = lower value 0.955 | locus YLR371W, strain rom2, stronger effect = lower value 1 | locus YLR384C, strain iki3, stronger effect = lower value 0.937 | locus YLR418C, strain cdc73, stronger effect = lower value 1.01 | locus YML016C, strain PPZ1, stronger effect = lower value 1.02 | locus YML032C, strain rad52, stronger effect = lower value 1.01 | locus YML120C, strain ndi1, stronger effect = lower value 0.97 | locus YML124C, strain tub3, stronger effect = lower value 1.01 | locus YMR058W, strain fet3, stronger effect = lower value 0.97 | locus YMR078C, strain ctf18, stronger effect = lower value 1 | locus YMR125W, strain sto1, stronger effect = lower value 0.984 | locus YMR129W, stronger effect = lower value 0.962 | locus YMR205C, strain PFK2, stronger effect = lower value 0.95 | locus YMR223W, strain ubp8, stronger effect = lower value 0.993 | locus YMR231W, strain pep5, stronger effect = lower value 0.994 | locus YMR307W, strain GAS1, stronger effect = lower value 1.08 | locus YNL067W, strain RPL9B, stronger effect = lower value 1.03 | locus YNL071W, strain lat1, stronger effect = lower value 0.994 | locus YNL128W, strain TEP1, stronger effect = lower value 1.07 | locus YNL153C, strain GIM3, stronger effect = lower value 1.01 | locus YNL183C, strain NPR1, stronger effect = lower value 0.928 | locus YNL209W, strain ssb2, stronger effect = lower value 0.983 | locus YNL233W, strain BNI4, stronger effect = lower value 1.03 | locus YNL248C, strain rpa49, stronger effect = lower value 1 | locus YNL250W, strain rad50, stronger effect = lower value 1.03 | locus YNL271C, strain bni1, stronger effect = lower value 1.01 | locus YNL298W, strain CLA4, stronger effect = lower value 1 | locus YNL307C, strain MCK1, stronger effect = lower value 0.996 | locus YNL322C, strain KRE1 (second series), stronger effect = lower value 0.964 | locus YNR049C, strain mso1, stronger effect = lower value 0.986 | locus YNR052C, strain pop2, stronger effect = lower value 0.996 | locus YOL006C, strain TOP1, stronger effect = lower value 1.22 | locus YOL012C, strain htz1 1.19 | locus YOL147C, strain pex11, stronger effect = lower value 1 | locus YOR001W, strain rrp6, stronger effect = lower value 1.01 | locus YOR061W, strain CKA2, stronger effect = lower value 1.04 | locus YOR069W, strain VPS5, stronger effect = lower value 1.01 | locus YOR070C, strain gyp1, stronger effect = lower value 0.993 | locus YOR080W, strain dia2, stronger effect = lower value 0.977 | locus YOR083W, strain WHI5, stronger effect = lower value 1 | locus YOR106W, strain vam3, stronger effect = lower value 1 | locus YOR136W, strain idh2, stronger effect = lower value 1.01 | locus YOR144C, strain elg1, stronger effect = lower value 1 | locus YOR184W, strain ser1, stronger effect = lower value 1.05 | locus YOR231W, strain MKK1, stronger effect = lower value 1 | locus YOR265W, strain rbl2, stronger effect = lower value 0.96 | locus YOR270C, strain vph1, stronger effect = lower value 0.986 | locus YOR290C, strain snf2, stronger effect = lower value 0.921 | locus YOR316C, strain cot1, stronger effect = lower value 0.993 | locus YPL051W, strain arl3, stronger effect = lower value 1.01 | locus YPL078C, strain atp4, stronger effect = lower value 0.988 | locus YPL106C, strain sse1, stronger effect = lower value 0.944 | locus YPL240C, strain hsp82, stronger effect = lower value 0.981 | locus YPL256C, strain CLN2, stronger effect = lower value 0.978 | locus YPR119W, strain clb2, stronger effect = lower value 1 | locus YPR141C, strain kar3, stronger effect = lower value 1.01 | locus YPR163C, strain tif3, stronger effect = lower value 1 | locus YPR167C, strain met16, stronger effect = lower value 1.01 | strain wtn01, stronger effect = lower value 1.02
